PubChem BioAssay AID686934 (National Center for Advancing Translational Sciences (NCATS), 2013)
Records with an inconclusive call do not appear. Unmarked numbers belong to inactive results. Calls follow the shape of the dose curve; as a rule, active = well fitted curve in the direction sought with a large enough effect; inconclusive = small, poorly fitted or top-dose-only effect, or another doubt; inactive = no such curve, though single readings can be large or run the other way.

Assay: qHTS screen for small molecules that inhibit ELG1-dependent DNA repair: SAR in Cell-Based Luciferin Counter Assay
Details: cell-based luciferase counter-screen, luminescence; series mostly up to 45.7 µM; activity change, negative = inhibition: at the top concentration
Source text: Cancer cells divide rapidly compared to normal cells in the body. During cell division, cancer cells need to duplicate their genome by DNA replication. The failure of genome duplication leads to cancer cells' death. Therefore, inhibitors of DNA replication could specifically kill cancer cells. Based on this concept, many chemotherapeutic agents were developed and have been used to treat cancer patients. However, there are a limited number of agents available in the clinical setting, and some of those that do exist have low efficacy and severe side effects. Therefore, if we can find the compounds that effectively block DNA replication either by directly damaging DNA or by inhibiting other cellular mechanisms, the options for cancer treatment will be broadened. With this in mind, we developed a quantitative high-throughput ELG1-luciferase reporter gene assay. Small molecules that specifically block ELG1 function in response to DNA damage can be identified by monitoring the suppression of luciferase activity. Since ELG1 defines a pathway for repairing DNA damage, agents blocking ELG1 function can be used to sensitize cancer cells to chemotherapeutic agents whose mechanism of action involves the induction of DNA damage. This assays is a counterscreen, that is more specifically, a cell-based luciferase assay following treatment with putative ELG1 antagonists to eliminate luciferase enhancers/inhibitors NIH Molecular Libraries Probe Production Network [MLPCN] NIH Chemical Genomics Center [NCGC] MLPCN Grant: R03 MH092164 Assay Provider: Kyungjae Myung, NHGRI, NIH
3 uL of substrate reagent will be pipetted into each well in 1536-well white, solid-bottom plates using a FRD dispenser, followed by addition of 23 nL of DMSO or compounds by pintool. After compound addition, 1 µL of luciferase will be added into the wells. The plates will be read in a ViewLux CCD-based plate reader.
In the case of `COc1ccc(C2=Nn3c(nnc3-c3ccccc3OC)SC2)cc1OC`, the “activity change, negative = inhibition” value is reported as 39.9%.
In the case of `Cc1ccc2nc3sc(C(=O)NCc4ccco4)cc3cc2c1`, the “activity change, negative = inhibition” value is reported as 56.4%.
For `COC(=O)Nc1nc2ccc(C(=O)c3cccs3)cc2[nH]1`, the “activity change, negative = inhibition” value was 84.7%.
For `CN(Cc1ccco1)c1ncnc2ccc(-c3cccc(Cl)c3)cc12`, the “activity change, negative = inhibition” value was 15.3%.
For `CC(C)C(=O)SCCCCCCC(=O)Nc1nc(-c2ccccc2)cs1`, the “activity change, negative = inhibition” value was 54.7%.
With `CC(=O)Oc1ccc(-c2nc(-c3ccccc3)no2)cc1` the “activity change, negative = inhibition” value was 29.3%.
With `CC(=O)OCC1=C[C@H]2[C@@H]3C(C)(C)[C@]3(OC(C)=O)C[C@@H](C)[C@]2(O)[C@@H]2C=C(C)C(=O)[C@@]2(O)C1` the “activity change, negative = inhibition” value was 81.2%.
In the case of `COc1cccc2c1C(=O)/C(=C\c1ccc(N(C)C)cc1)C2`, the “activity change, negative = inhibition” value is reported as 63.5%.
With `COc1ccccc1/C=C/c1nc2ccccc2o1` the “activity change, negative = inhibition” value was 61.4%.
With `O=C(Nc1ccccn1)c1sc2ccc([N+](=O)[O-])cc2c1Cl` the “activity change, negative = inhibition” value was 67.8%.
With `Oc1cc2cc(-c3csc(-c4ccc(F)cc4)n3)cc3c2n1CCC3` the “activity change, negative = inhibition” value was 57.7%.
With `COc1ccccc1/C=C/c1nc2ccccc2s1` the “activity change, negative = inhibition” value was 71.1%.
For `CSc1ncnc2c1ncn2C1OC(CO)C(O)C1O` (stereo not given), the “activity change, negative = inhibition” value was -15.1%.
With `O=c1[nH]c(=O)n([C@@H]2O[C@H](CO)[C@@H](O)[C@H]2O)cc1F` the “activity change, negative = inhibition” value was 58.2%.
With `CCCC(=O)Oc1ccc2[nH]c(C(=O)c3cc4ccccc4[nH]3)cc2c1` the “activity change, negative = inhibition” value was 83.3%.
In the case of `O=C(Nc1ccccn1)c1sc2ccccc2c1Cl`, the “activity change, negative = inhibition” value is reported as -47.7%.
In the case of `CN(C)N=Nc1ccc(/C=C2\C=Cc3ccccc32)cc1`, the “activity change, negative = inhibition” value is reported as 55.6%.
In the case of `CCCCCn1ncc2c3sc(C)cc3n(C)c2c1=O`, the “activity change, negative = inhibition” value is reported as 79.8%.
With `CNC(=O)c1cc(-c2cccs2)on1` the “activity change, negative = inhibition” value was 94.4%.
With `COc1ccc(C2CC(c3c(O)cc(C)oc3=O)=NCCS2)c(OC)c1` (stereo not given) the “activity change, negative = inhibition” value was 82.9%.
For `O=C(c1cc2ccccc2[nH]1)c1cc2cc(O)ccc2[nH]1`, the “activity change, negative = inhibition” value was 92.7%.
With `COc1ccc(-c2cnc(-c3cccnc3)o2)cc1` the “activity change, negative = inhibition” value was 76%.
In the case of `Cc1noc(C)c1-c1ccc2ncnc(NCc3ccc(F)c(F)c3)c2c1`, the “activity change, negative = inhibition” value is reported as 73.8%.
For `COc1cccc2oc(-c3ccccc3)cc(=O)c12`, the “activity change, negative = inhibition” value was 68.4%.
With `Cc1ccnc(NC(=S)N2CCN(c3ccc(N)cc3)CC2)c1` the “activity change, negative = inhibition” value was 74.6%.
With `Oc1ccc(/C=C/c2c(F)cccc2F)c2cccnc12` the “activity change, negative = inhibition” value was 17.6%.
With `O=C1/C(=C/c2ccc(O)c(O)c2)Oc2ccccc21` the “activity change, negative = inhibition” value was 74.8%.
For `N#Cc1ccc(-c2ccc(-c3nc4ccccc4c(=O)[nH]3)o2)cc1`, the “activity change, negative = inhibition” value was -16%.
In the case of `CC(C)CN(C)c1ccc(/C=C2\C=Cc3ccccc32)cc1`, the “activity change, negative = inhibition” value is reported as 69.7%.
With `O=c1[nH]c(=O)n([C@@H]2C[C@H](O)[C@H](CO)O2)cc1C(F)(F)F` the “activity change, negative = inhibition” value was -13.5% [at 15.7 µM].
For `O=C(/C=C/C#Cc1cccc(NS(=O)(=O)c2ccccc2)c1)NO`, the “activity change, negative = inhibition” value was -8.27%.
For `Oc1ccc(CCc2ccccc2F)c2cccnc12`, the “activity change, negative = inhibition” value was 39.3%.
In the case of `CN(C)c1ccc(/C=C2\C=Cc3ccccc32)c(F)c1`, the “activity change, negative = inhibition” value is reported as 47.5%.
In the case of `COc1ccc(-c2coc3cc(O)cc(O)c3c2=O)cc1`, the “activity change, negative = inhibition” value is reported as 76.9%.
With `Nc1ccc2cccnc2c1` the “activity change, negative = inhibition” value was 68.2%.
In the case of `O=C(Cc1ccc(OCCCc2ccccc2)cc1)NO`, the “activity change, negative = inhibition” value is reported as 60.9%.
For `CC(=O)Nc1ccc(/C=C/c2sc3ccccc3[n+]2CCCCI)cc1`, the “activity change, negative = inhibition” value was 74.8%.
With `Cc1cc2ncc(-c3ccccc3)nc2cc1C` the “activity change, negative = inhibition” value was 69.2%.
In the case of `CN(C)c1ccc(N=Nc2ccc(/C=C/c3ccnc4ccccc34)cc2)cc1`, the “activity change, negative = inhibition” value is reported as 56.3%.
For `c1cncc(CNc2ncnc3ccc(-c4ccoc4)cc23)c1`, the “activity change, negative = inhibition” value was -17.6%.
